In PubChem BioAssay (NCI):
This is part of a sample that, as a whole, favours compounds with a hit. Of some 79,000 tested, about 15% had one in any assay. The source made the active and inactive calls. No stated cut-off is given here; in the data, active means growth inhibition above about 70%; inactive means the rest.

Key:
[1] = NCI Yeast Anticancer Drug Screen. Data for the rad50 strain (AID 155);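 further: 0% = growth of vehicle-only cultures of the same strain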; conditions: S. cerevisiae rad50 strain growth inhibition, hits give high values
Summary of the method: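 Growth of the mutant yeast was measured after compound exposure and referenced to vehicle-treated cultures.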

[2] = NCI Yeast Anticancer Drug Screen. Data for the mec2-1 strain (AID 157); conditions: S. cerevisiae mec2-1 strain, hits give high values
Summary of the method: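 Vehicle-treated cultures served as reference for growth inhibition of compound-exposed mec2-1 yeast.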

[3] = NCI Yeast Anticancer Drug Screen. Data for the sgs1 mgt1 strain (AID 161);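 further: 0% = growth of cultures given vehicle only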; conditions: S. cerevisiae sgs1 mgt1 strain, hits give high values
Summary of the method: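 Genetically altered yeast, compound exposure, growth inhibition relative to vehicle.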

[4] = NCI Yeast Anticancer Drug Screen. Data for the cln2 rad14 strain (AID 165);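 further: 0% = growth equal to vehicle treated cultures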; conditions: S. cerevisiae cln2 rad14 strain, hits give high values
Summary of the method: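 Each compound was tested on cln2 rad14 yeast. Inhibition of growth was calculated against vehicle-exposed controls.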

[5] = NCI Yeast Anticancer Drug Screen. Data for the bub3 strain (AID 167); conditions: S. cerevisiae bub3 mutant strain, hits give high values
Summary of the method: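 Whole-cell yeast assay. The mutant strain was incubated with compounds, and growth inhibition was determined by comparison with vehicle-treated cells.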

[6] = NCI Yeast Anticancer Drug Screen. Data for the mlh1 rad18 strain (AID 175); conditions: S. cerevisiae mlh1 rad18 strain growth inhibition, hits give high values
Summary of the method: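 Vehicle-treated cultures served as the reference for growth inhibition in a yeast strain carrying DNA damage repair alterations exposed to each compound.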

[7] = at 5.0 µM (retest, dose inferred, filed as 0.5)
[8] = at 50.0 µM (retest, dose inferred, filed as 5.0)

Measured: growth inhibition

O=C=Nc1ccccc1-c1ccc([N+](=O)[O-])cc1Cl
active: [1]; at 50.0 µM 73.2% | [5]; at 50.0 µM 83.7% | [6]; at 50.0 µM 84.2%
inactive: [1]; [7] -1% | [1]; [8] 20% | [2]; [7] 32% | [2]; [8] 62% | [2]; at 50.0 µM 37.6% | [3]; [7] 8% | [3]; [8] 44% | [3]; at 50.0 µM 21.9% | [4]; [7] -5% | [4]; [8] -2% | [4]; at 50.0 µM 68.8% | [5]; [7] 36% | [5]; [8] 42% | [6]; [7] 40% | [6]; [8] 62%

COC1CCC(O)C(CO)O1 (configuration not stated)
active: [1]; [7] 100% | [1]; [8] 99% | [1]; at 50.0 µM 99.5% | [2]; [7] 100% | [2]; [8] 99% | [2]; at 50.0 µM 99.6% | [3]; [7] 100% | [3]; [8] 99% | [3]; at 50.0 µM 99.7% | [4]; [7] 100% | [4]; [8] 99% | [4]; at 50.0 µM 99.6% | [5]; [7] 99% | [5]; [8] 99% | [5]; at 50.0 µM 99.5% | [6]; [7] 99% | [6]; [8] 99% | [6]; at 50.0 µM 99.5%

Cc1ccc2c(c1)C1(C)C=C(CN3CCN(C)CC3)C(=O)CC1O2 (configuration not stated)
active: [1]; [8] 97% | [1]; at 50.0 µM 99.6% | [2]; [8] 99% | [2]; at 50.0 µM 99.7% | [3]; [8] 99% | [3]; at 50.0 µM 99.8% | [4]; [8] 99% | [4]; at 50.0 µM 99.6% | [5]; [8] 99% | [5]; at 50.0 µM 99.7% | [6]; [8] 99% | [6]; at 50.0 µM 99.5%
inactive: [1]; [7] 16% | [2]; [7] 20% | [3]; [7] 22% | [4]; [7] -4% | [5]; [7] -3% | [6]; [7] 11%

N#CC1C(=O)SC2c3ccccc3C(=O)c3ccccc3C12 (configuration not stated)
inactive: [1]; [7] -3% | [1]; [8] 51% | [1]; at 50.0 µM 63.8% | [2]; [7] -28% | [2]; [8] -4% | [2]; at 50.0 µM 0.05% | [3]; [7] -6% | [3]; [8] 5% | [3]; at 50.0 µM 38% | [4]; [7] 6% | [4]; [8] 36% | [4]; at 50.0 µM 42.6% | [5]; [7] -8% | [5]; [8] 27% | [5]; at 50.0 µM 32.8% | [6]; [7] -8% | [6]; [8] 58% | [6]; at 50.0 µM 69.8%

CCOc1c(Br)cc(Br)cc1/C=N/NS(=O)(=O)c1ccc(C)cc1
inactive: [1]; [7] 41% | [2]; [7] 26% | [3]; [7] 38% | [4]; [7] 30% | [5]; [7] 45% | [6]; [7] 48%
active: [1]; [8] 90% | [1]; at 50.0 µM 75.7% | [2]; [8] 88% | [2]; at 50.0 µM 74.5% | [3]; [8] 90% | [3]; at 50.0 µM 82.2% | [4]; [8] 87% | [4]; at 50.0 µM 82.6% | [5]; [8] 85% | [5]; at 50.0 µM 72.2% | [6]; [8] 91% | [6]; at 50.0 µM 75%

O=C1C2(Cl)C(Cl)=C(Cl)C1(Cl)C1(Cl)C(Cl)=C(Cl)C(=O)C21Cl (configuration not stated)
inactive: [1]; [7] 55% | [2]; [7] 45% | [2]; at 50.0 µM 54.2% | [3]; [7] 45% | [3]; at 50.0 µM 39.8% | [4]; [7] 19% | [5]; [7] 21% | [5]; at 50.0 µM 28.4% | [6]; [7] 66% | [6]; at 50.0 µM 61.2%
active: [1]; [8] 88% | [1]; at 50.0 µM 98.2% | [2]; [8] 92% | [3]; [8] 92% | [4]; [8] 89% | [4]; at 50.0 µM 76.4% | [5]; [8] 92% | [6]; [8] 90%

COC(=O)c1ccccc1N=NN(C)CC1OC2OC(C)(C)OC2C1OC (configuration not stated)
inactive: [1]; [7] 10% | [1]; [8] 69% | [2]; [7] 17% | [2]; [8] 27% | [2]; at 50.0 µM 43.2% | [3]; [7] 1% | [3]; [8] 36% | [4]; [7] -3% | [4]; [8] 20% | [4]; at 50.0 µM -0.8% | [5]; [7] 0% | [5]; [8] 44% | [5]; at 50.0 µM 32.6% | [6]; [7] 4% | [6]; [8] 61%
active: [1]; at 50.0 µM 71.2% | [3]; at 50.0 µM 74.1% | [6]; at 50.0 µM 88%

CC(C)(C)c1ccc(OC(=O)Nc2ccc(Cl)cc2[N+](=O)[O-])c(Br)c1
inactive: [1]; [7] -31% | [1]; [8] 32% | [1]; at 50.0 µM 33% | [2]; [7] 2% | [2]; [8] 9% | [2]; at 50.0 µM 64.2% | [3]; [7] 3% | [3]; [8] 37% | [3]; at 50.0 µM 68.5% | [4]; [7] 3% | [4]; [8] 7% | [5]; [7] 1% | [5]; [8] 14% | [5]; at 50.0 µM 20.1% | [6]; [7] 10% | [6]; [8] 38%
active: [4]; at 50.0 µM 90.8% | [6]; at 50.0 µM 77.5%

Cc1cc(SC#N)cc(C)c1O
inactive: [1]; [7] 6% | [1]; [8] 65% | [2]; [7] -3% | [2]; [8] 47% | [2]; at 50.0 µM 63.1% | [3]; [7] -1% | [3]; [8] 45% | [4]; [7] 32% | [4]; [8] 69% | [4]; at 50.0 µM 49% | [5]; [7] -4% | [5]; [8] 63% | [6]; [7] -5%
active: [1]; at 50.0 µM 82% | [3]; at 50.0 µM 74% | [5]; at 50.0 µM 78.9% | [6]; [8] 81% | [6]; at 50.0 µM 83.5%
